Key:
Experiment in all cases: PBM binding z-score (relative to random genomic background probes); higher = stronger binding; sequences stand for … in GC…GCGATTGACAGCGTAGAATGAAGG
[1] = tested on: FXR:RXRa (NR concentration 270 nM, RXRa partner concentration 90 nM)
Outline: (§1)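 Random background probes are the reference for binding z-scores. These scores derive from regression-normalized fluorescence on custom Agilent 4×180K protein-binding microarrays incubated 1 h with ligand-free nuclear receptor dimers. Binding was detected with antibodies against each partner (one per run).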

[2] = tested on: LXRa:RXRa (NR concentration 270 nM, RXRa partner concentration 90 nM)
Outline: as §1

[3] = tested on: LXRa homodimer (NR concentration 270 nM)
Outline: as §1

[4] = tested on: LXRb homodimer (NR concentration 270 nM)
Outline: as §1

[5] = tested on: PPARa:RXRa (NR concentration 270 nM, RXRa partner concentration 90 nM)
Outline: as §1

[6] = tested on: PPARg:RXRa (NR concentration 180 nM, RXRa partner concentration 90 nM)
Outline: as §1

[7] = tested on: PPARg:RXRa 270nM:90nM, anti-RXR (NR concentration 270 nM, RXRa partner concentration 90 nM)
Outline: as §1

[8] = tested on: PPARg:RXRa 30nM:10nM, anti-RXR (NR concentration 30 nM, RXRa partner concentration 10 nM)
Outline: as §1

[9] = tested on: PPARg:RXRa 90nM:30nM, anti-RXR (NR concentration 90 nM, RXRa partner concentration 30 nM)
Outline: as §1

[10] = tested on: PPARg:RXRa DBDmut IVT, anti-RXR (DBD mutation: RXRa K156A/R161A, NR concentration 270 nM, RXRa partner concentration 90 nM)
Outline: as §1

[11] = tested on: PPARg:RXRa IVT, anti-PPARg (NR concentration 270 nM, RXRa partner concentration 90 nM)
Outline: as §1

[12] = tested on: PPARg DBDmut:RXRa IVT, anti-PPARg (DBD mutation: PPARg1 K132A/R137A, NR concentration 270 nM, RXRa partner concentration 90 nM)
Outline: as §1

[13] = tested on: PPARg DBDmut IVT, anti-PPARg (DBD mutation: PPARg1 K132A/R137A, NR concentration 270 nM)
Outline: as §1

[14] = tested on: PPARg homodimer (NR concentration 180 nM)
Outline: as §1

[15] = tested on: PXR:RXRa (NR concentration 270 nM, RXRa partner concentration 90 nM)
Outline: as §1

[16] = tested on: PXR homodimer (NR concentration 270 nM)
Outline: as §1

[17] = tested on: RARa:RXR (NR concentration 270 nM, RXRa partner concentration 90 nM)
Outline: as §1

[18] = tested on: RARa homodimer (NR concentration 270 nM)
Outline: as §1

[19] = tested on: RARb:RXRa (NR concentration 270 nM, RXRa partner concentration 90 nM)
Outline: as §1

Sequence	PBM binding z-score [1]	PBM binding z-score [2]	PBM binding z-score [3]	PBM binding z-score [4]	PBM binding z-score [5]	PBM binding z-score [6]	PBM binding z-score [7]	PBM binding z-score [8]	PBM binding z-score [9]	PBM binding z-score [10]	PBM binding z-score [11]	PBM binding z-score [12]	PBM binding z-score [13]	PBM binding z-score [14]	PBM binding z-score [15]	PBM binding z-score [16]	PBM binding z-score [17]	PBM binding z-score [18]	PBM binding z-score [19]
ACTCGGAGGACAAAGGTGAGAGCTACGCCAGTGA	0.567	0.58	-0.14	-0.434	2.81	4.53	5.16	3.49	5.42	0.595	2.19	-0.781	-0.86	0.6	0.477	-0.385	1.24	-0.258	2.37
TCTAGTTCGTCACGGAGGTCACACACGACGGGTA	3.69	3.72	2.25	1.17	4.1	2.17	3.67	3.62	3.42	1.52	2.15	0.73	0.867	6.1	5.15	2.64	5.11	2.71	3.83
TCTACTTGGTCACGGAGGTCACACACGACGGGTA	3.59	3.73	3.08	1.3	3.99	3.67	4.1	3.72	3.83	3.04	4.21	1.37	1.65	3.86	4.67	2.05	4.97	2.04	3.89
CCTACTGGGCCACGAAAGGGCATTGATTCAGTGA	-0.208	0.621	-0.166	-1.21	1.7	1.78	1.95	0.197	0.806	5.38	5.14	0.311	0.299	-0.0604	0.616	-0.539	0.471	-0.24	1.69
CGTCCAAGGTAAATGCTAGGTCAGTGAAAGCATT	0.57	1.38	0.935	-0.419	0.673	-0.228	-0.117	-0.486	-0.493	0.714	0.881	-1.05	-0.95	0.424	0.128	-0.305	0.803	-0.343	1.61
CCTACTGGGCCGAGGTCATTGATCAGTCAAAGCA	4.08	3.71	1.15	-0.228	3.96	3.02	3.38	0.749	2.52	1.55	2.71	-0.758	-1.27	2.05	4.62	2.49	4.33	-0.11	3.19
CCTACTGGGCCACTCAGAGGTCATTGATCATATG	2.81	4.09	4.52	0.238	3.98	3.57	3.49	1.52	2.96	5.13	5.18	-0.186	-0.561	1.94	5.1	1.83	4.46	0.374	3.28
CCTAGTTGGTCAAGGTCCCACACGCTATAGGTAC	0.27	0.395	0.55	-0.02	0.398	0.782	0.497	-0.0168	0.409	1.11	1.17	-0.0918	0.474	1.59	0.0607	0.41	0.436	0.884	1.29
CCTAGTTGGTCAAGGTCACGCACGCTATAGGTAC	4.95	4.55	2.22	0.524	4.31	3.69	4.15	1.96	3	2.54	3.78	0.403	0.558	3.73	4.64	2.27	4.99	2.21	4.31
TATACAGGATCAAAGGCCAGAGTACGAATGTCGA	0.361	0.271	-0.0452	0.483	1.33	2.37	3.11	1.85	2.92	0.256	1.03	0.156	0.991	1.27	0.0724	0.338	0.0923	0.389	0.997
CCTAGTTGGTCAGGAAGTCACACACCGGATATGA	0.197	0.331	0.553	0.257	0.239	0.696	0.592	0.308	0.322	0.63	0.621	-0.0162	0.0813	1.03	0.246	0.549	0.014	1.63	0.892
TAGCCTAGGTCATGCGGGTCAGTATAGTGTCGGC	4.39	3.93	1.06	0.0417	4.05	2.77	3.43	0.354	2.32	2.38	3.65	0.284	-0.506	1.03	3.67	1.56	3.45	-0.237	4.05
CTCGAAAGGTCGTGGTCAGGTGAGTATACCAAAC	5.9	4.27	0.0394	0.247	5.02	3.26	4.6	1.21	3.34	0.883	2.33	-0.0163	0.484	2.21	3.61	0.127	4.47	0.777	4.04
